# Where “and” joins values, the source holds several entries; their conditions need not be identical. Identical values can stand only once.
# System: H9c2
# Experiment: cardiomyocyte survival under oxidative or metabolic stress – cell-based, panel, H9c2 and HL-1, ATP luminescence, set 2, SAR follow-up (AID 651871);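 note: cells exposed to stressor for 2 h before ATP readout; reference of the scale not given here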
# Details: H9c2/HL-1 cardiomyocytes, H2O2 oxidative stress, with H2O2, run 2, at 79 µM (top of the series)
row,Structure (SMILES),activity (protection/inhibition)
1,COc1cc(-c2cc(C(=O)Nc3cccc(C(=O)NCc4ccccc4)c3)c3ccccc3n2)cc(OC)c1OC,119%
2,CCOC(=O)c1cccc(NC(=O)CNC(=O)c2cc(-c3cc(OC)c(OC)c(OC)c3)nc3ccccc23)c1,114%
3,COc1ccc2c(c1OC)C(=O)N1c3ccccc3C(=O)N(Cc3cccc(Cl)c3Cl)C21 (centres undefined),101% and 61%
4,COc1ccc2nc(-c3cc(OC)c(OC)c(OC)c3)cc(C(=O)NCC(=O)Nc3ccc(C(C)=O)cc3)c2c1,122% and 100%
